Test results published in PubChem BioAssay (NCATS).
Records with an inconclusive call do not appear. The list shows a part of the results. A call without a number means that no potency is given here. Calls of active or inactive are those of the source. Unless noted, calls come from the whole dose curve; as a rule, active = well fitted curve in the direction sought with a large enough effect; inconclusive = small, poorly fitted or top-dose-only effect, or another doubt; inactive = no such curve, though single readings can be large; an effect the other way counts as inactive or inconclusive.

Columns and labels:
[1] = target: Mitogen-activated protein kinase 10 (Mus musculus) (UniProt Q61831); experiment: JNK3 AlphaScreen Assay (AID 530; active = well fitted curve in either direction with a large enough effect, not every such curve was filed as active;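 note: kinase came from lysate of stimulated human HepG2 cells; signal reports phosphorylation of biotinylated GST-cJun 1-79 at Ser73 with 10 µM ATP; series mostly up to about 57 µM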)
Summary of the method: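 Phosphorylation of biotinylated GST-cJun(1-79) at Ser73 is measured by AlphaScreen proximity luminescence. Enzyme is JNK3 in HepG2 lysates activated with interleukin-1beta and tumor necrosis factor alpha; ATP is 10 uM final.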

[2] = target: Cytochrome P450 3A4 (Homo sapiens) (UniProt P08684); experiment: qHTS Assay for Activators of Cytochrome P450 3A4 (AID 885); note: nearly all actives have a fitted effect of over 65% in size
Cytochrome P450 3A4 (Homo sapiens), sequence (P08684 whole entry, looked up): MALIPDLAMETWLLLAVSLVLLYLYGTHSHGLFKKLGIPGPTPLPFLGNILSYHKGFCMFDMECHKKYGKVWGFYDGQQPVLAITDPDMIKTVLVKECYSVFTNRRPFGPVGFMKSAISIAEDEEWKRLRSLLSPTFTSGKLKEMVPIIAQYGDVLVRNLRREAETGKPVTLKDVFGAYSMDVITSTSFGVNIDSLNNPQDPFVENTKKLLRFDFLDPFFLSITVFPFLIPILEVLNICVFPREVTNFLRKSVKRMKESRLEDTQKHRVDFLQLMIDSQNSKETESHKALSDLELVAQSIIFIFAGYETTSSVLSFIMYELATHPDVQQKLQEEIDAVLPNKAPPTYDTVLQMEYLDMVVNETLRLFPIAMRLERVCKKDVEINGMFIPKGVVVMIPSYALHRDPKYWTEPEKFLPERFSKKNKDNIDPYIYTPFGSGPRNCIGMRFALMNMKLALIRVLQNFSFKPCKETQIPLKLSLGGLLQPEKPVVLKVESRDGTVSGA
Summary of the method: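 Human CYP3A4 dealkylates Luciferin-PPXE to luciferin, which luciferase detection converts to light. Substrate was at its KM (25uM), buffer 200mM KPO4, reaction 60 min at RT.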

[3] = target: Cytochrome P450 3A4 (Homo sapiens) (UniProt P08684); experiment: qHTS Assay for Inhibitors and Substrates of Cytochrome P450 3A4 (AID 884); note: potency is the fitted concentration of half-maximal effect; nearly all actives have a fitted effect of over 50% in size
Summary of the method: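 Luminescent readout of luciferin produced by CYP3A4 (20 nM) dealkylation of Luciferin-PPXE, 25 uM (its KM). NADPH-driven reaction ran 60 min at RT after 10 min compound preincubation; data scaled to 57 uM ketoconazole as 100% inhibition.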

[4] = target: DNA dC->dU-editing enzyme APOBEC-3G (Homo sapiens) (UniProt Q9HC16); experiment: qHTS for inhibitors of Vif-A3G interactions: Validation (AID 588379)
DNA dC->dU-editing enzyme APOBEC-3G (Homo sapiens), sequence (Q9HC16 whole entry, looked up): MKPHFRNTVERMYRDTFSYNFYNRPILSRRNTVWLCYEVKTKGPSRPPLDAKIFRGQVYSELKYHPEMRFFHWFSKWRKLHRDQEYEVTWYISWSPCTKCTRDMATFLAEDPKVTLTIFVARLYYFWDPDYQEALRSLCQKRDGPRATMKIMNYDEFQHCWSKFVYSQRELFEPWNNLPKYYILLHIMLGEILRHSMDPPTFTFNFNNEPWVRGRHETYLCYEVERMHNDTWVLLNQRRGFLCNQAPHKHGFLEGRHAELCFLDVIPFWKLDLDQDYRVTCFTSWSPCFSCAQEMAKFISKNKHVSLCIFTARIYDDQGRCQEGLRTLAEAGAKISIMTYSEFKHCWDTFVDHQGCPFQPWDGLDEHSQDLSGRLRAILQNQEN
Summary of the method: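 Yellow fluorescence (Ex 488, Em 500-530) of Vif-coexpressing HeLa A3G-eYFP cells, scanned by Acumen cytometer, reports blocked A3G degradation. Cells plated at 700/well overnight at 37 deg C before compound addition, then a further overnight compound incubation at 37 deg C.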

[5] = target: Lethal(3)malignant brain tumor-like protein 1 (Homo sapiens) (UniProt Q9Y468); experiment: qHTS Assay for the Inhibitors of L3MBTL1: Hit Validation (AID 540279); settings: L3MBTL1 methyl-lysine binding inhibition, biochemical qHTS; note: potency is the fitted concentration of half-maximal effect; nearly all actives have a fitted effect of over 70% in size
Lethal(3)malignant brain tumor-like protein 1 (Homo sapiens), sequence (Q9Y468 whole entry, looked up): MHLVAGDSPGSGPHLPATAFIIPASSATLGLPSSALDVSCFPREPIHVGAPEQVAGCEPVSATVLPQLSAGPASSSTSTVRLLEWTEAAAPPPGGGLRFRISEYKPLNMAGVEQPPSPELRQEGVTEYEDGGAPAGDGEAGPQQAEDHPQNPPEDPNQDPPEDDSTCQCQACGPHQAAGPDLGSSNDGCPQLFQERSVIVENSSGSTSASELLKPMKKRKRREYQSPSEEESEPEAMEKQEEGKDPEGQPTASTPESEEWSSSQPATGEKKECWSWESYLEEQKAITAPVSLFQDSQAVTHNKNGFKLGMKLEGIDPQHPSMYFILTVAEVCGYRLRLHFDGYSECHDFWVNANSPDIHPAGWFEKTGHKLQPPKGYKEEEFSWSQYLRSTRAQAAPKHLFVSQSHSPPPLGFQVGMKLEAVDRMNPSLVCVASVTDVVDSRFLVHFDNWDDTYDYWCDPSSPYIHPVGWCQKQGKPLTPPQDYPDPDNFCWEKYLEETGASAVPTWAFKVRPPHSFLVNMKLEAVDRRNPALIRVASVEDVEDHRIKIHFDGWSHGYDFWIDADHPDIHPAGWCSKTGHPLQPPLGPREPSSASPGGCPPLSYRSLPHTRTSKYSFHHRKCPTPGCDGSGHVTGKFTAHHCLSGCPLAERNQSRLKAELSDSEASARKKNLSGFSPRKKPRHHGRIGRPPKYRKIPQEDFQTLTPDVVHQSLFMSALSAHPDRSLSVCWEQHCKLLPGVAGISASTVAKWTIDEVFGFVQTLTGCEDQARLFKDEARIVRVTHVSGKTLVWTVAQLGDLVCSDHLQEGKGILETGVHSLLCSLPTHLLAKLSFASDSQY
From the text: (§1) The histone code is comprised of many post-translational modifications that occur mainly in histone tail peptides. The identity and location of these marks are read by a variety of histone binding proteins that are emerging as important regulators of cellular differentiation and development and are increasingly being implicated in numerous disease states. Small molecule probes that disrupt the interaction between histone binding proteins and chromatin would enable a systematic chemical biology study of proteins that read the histone code and could potentially reveal new targets for drug discovery. However, no such small molecules are known. This dearth of quality molecular probes can largely be attributed to the novelty of the target class and the lack of screening assays. This proposal details the development of the first high-throughput screening assay for the discovery of inhibitors of methyl-lysine binding proteins and how it can be used to initiate a full-scale discovery effort for antagonists of histone binding proteins. Specifically, this work focuses on an AlphaScreen(tm)-based HTS assay for Malignant Brain Tumor (MBT) domain-containing proteins, which bind to the lower methylation states of lysine residues present in histone tail peptides.
To each well, 2 uL of L3MBTL1 protein (final 50 nM) and 1 uL biotinylated histone peptide monomethylated at Lys9 [b-AHA-H3(1-15)K9me1] (final 75 nM) was added using a nanoliter dispenser. Formation of a protein-peptide complex proceeded at room temperature for 30 min. A Kalypsys pin-tool was employed to transfer 23 nL of library compound solution in DMSO to each well. Cefsulodin, found in a pilot screen of the LOPAC library to be a weak inhibitor of L3MBTL1 binding, was used as an intraplate control with a 16-point titration in duplicate. Following a 30 min incubation of the protein-peptide complex with compounds at room temperature, a mixture of 40 ug/mL each streptavidin-coated donor and nickel chelate acceptor AlphaScreen beads (final 10 ug/mL) was added in a 1 uL dispense for a final volume of 4 uL. Plates were incubated, protected from the light for 30 min at room temperature. Microplates were then be read on an EnVision multilabel plate reader using the 1,536 plate HTS AlphaScreen aperture (excitation time 80 ms, measurement time 240 ms).

[6] = qHTS Assay for the Inhibitors of L3MBTL1: Hit Validationin AlphaScreen Counterscreen (AID 602224)
From the text: as §1
Although AlphaScreen has significant advantages with its utility in a variety of epigenetic target assays, the primary screening data (linked to this assay) should be used with caution due to the prevalence of screening artifacts. An AlphaScreen counterscreen was developed and ran against any putative actives to eliminate non-specific artifacts. […] Compounds that were active in the primary screen were run in this this counterscreen. Compounds that are active in this screen are compounds that are artifacts in the primary screen.
NIH Chemical Genomics Center [NCGC]
NIH Molecular Libraries Probe Centers Network [MLPCN]
Assay Submitter (PI): William Janzen, University of Carolina, Chapel Hill
Biotinylated hexahistidine (b-His6) (PerkinElmer, Waltham, MA) will be added to 1,536-well plates in a 3 uL dispense. Compounds will be added in a 23 nL pin-transfer step, and plates will be incubated at room temperature for 15 min. Streptavidin-coated donor and nickel chelate acceptor AlphaScreen beads will be added (1 uL) for final concentrations of 10 ug/mL each bead and 1 nM b-His6, and plates read as described above (qHTS assay) after a 30 min incubation at room temperature in the dark

[7] = target: DNA polymerase iota (Homo sapiens) (UniProt Q9UNA4); experiment: qHTS for Inhibitors of Polymerase Iota: Confirmatory Assay for Cherry-picked Compounds (AID 720496); settings: Pol iota primer extension, TAMRA/BHQ fluorescence; note: potency is the fitted concentration of half-maximal effect
DNA polymerase iota (Homo sapiens), sequence (Q9UNA4 whole entry, looked up): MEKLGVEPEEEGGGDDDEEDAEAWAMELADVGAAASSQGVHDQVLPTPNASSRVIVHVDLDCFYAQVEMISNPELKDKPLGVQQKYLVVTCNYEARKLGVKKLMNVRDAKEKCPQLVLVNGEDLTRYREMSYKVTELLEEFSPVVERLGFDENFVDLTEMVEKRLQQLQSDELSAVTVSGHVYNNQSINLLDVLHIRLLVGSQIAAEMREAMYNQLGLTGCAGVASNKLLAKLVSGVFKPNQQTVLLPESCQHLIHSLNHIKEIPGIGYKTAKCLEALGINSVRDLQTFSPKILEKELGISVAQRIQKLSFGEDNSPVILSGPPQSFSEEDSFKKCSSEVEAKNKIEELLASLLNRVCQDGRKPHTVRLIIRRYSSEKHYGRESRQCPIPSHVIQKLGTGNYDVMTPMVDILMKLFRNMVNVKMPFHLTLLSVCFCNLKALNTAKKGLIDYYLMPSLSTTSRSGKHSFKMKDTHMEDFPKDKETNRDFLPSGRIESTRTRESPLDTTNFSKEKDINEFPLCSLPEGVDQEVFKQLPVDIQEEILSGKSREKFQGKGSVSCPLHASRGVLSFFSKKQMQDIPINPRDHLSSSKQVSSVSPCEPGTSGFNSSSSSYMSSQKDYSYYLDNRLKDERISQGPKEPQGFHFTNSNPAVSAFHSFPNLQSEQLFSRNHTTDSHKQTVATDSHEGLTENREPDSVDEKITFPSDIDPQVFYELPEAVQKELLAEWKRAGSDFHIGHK
Summary of the method: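 Enzyme (10 nM Pol iota) and compound sit together for 15 min at room temperature. Adding annealed primer/TAMRA-reporter/BHQ-2-template substrate, 50 nM final, starts the reaction, which is followed by fluorescence over 10 min.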

[8] = target: DNA polymerase eta (Homo sapiens) (UniProt Q9Y253); experiment: qHTS for Inhibitors of Polymerase Eta: Confirmatory Assay for Cherry-picked Compounds (AID 720502); settings: Pol eta primer extension, TAMRA/BHQ fluorescence, 10 min; note: potency is the fitted concentration of half-maximal effect
DNA polymerase eta (Homo sapiens), sequence (Q9Y253 whole entry, looked up): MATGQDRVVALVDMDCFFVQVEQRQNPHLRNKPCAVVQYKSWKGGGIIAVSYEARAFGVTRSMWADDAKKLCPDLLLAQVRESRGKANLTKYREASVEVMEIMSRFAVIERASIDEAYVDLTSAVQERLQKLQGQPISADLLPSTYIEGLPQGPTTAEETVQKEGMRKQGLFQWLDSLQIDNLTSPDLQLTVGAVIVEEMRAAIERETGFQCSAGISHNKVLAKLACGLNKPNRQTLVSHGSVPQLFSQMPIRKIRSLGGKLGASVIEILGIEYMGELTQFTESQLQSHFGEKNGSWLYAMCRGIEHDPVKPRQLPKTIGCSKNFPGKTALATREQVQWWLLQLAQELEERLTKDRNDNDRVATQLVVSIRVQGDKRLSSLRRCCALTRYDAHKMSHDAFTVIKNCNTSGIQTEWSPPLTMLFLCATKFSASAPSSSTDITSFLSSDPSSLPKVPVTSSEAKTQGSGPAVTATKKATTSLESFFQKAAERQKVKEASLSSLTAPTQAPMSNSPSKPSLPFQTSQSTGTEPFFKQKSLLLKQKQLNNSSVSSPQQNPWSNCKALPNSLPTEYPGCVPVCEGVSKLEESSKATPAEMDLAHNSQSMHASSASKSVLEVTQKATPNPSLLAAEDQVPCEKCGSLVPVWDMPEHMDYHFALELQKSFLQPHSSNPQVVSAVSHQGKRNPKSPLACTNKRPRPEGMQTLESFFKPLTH
Summary of the method: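 Enzyme at 10 nM is mixed with pin-transferred compound and left 15 min at room temperature. Substrate (50 nM final) is then added, and plates are read at 0 min and after 10 min.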

With CNC(=O)[C@H](C)/C=C(\c1cccnc1)C(NC(=O)OCc1ccccc1)c1ccc(C(=O)OC)cc1 (stereo not given in full) the outcome [1] was “inactive” and the Potency [2] was “inactive”.
In the case of CC(=O)N1[C@H](Cc2ccccc2)C=C[C@]1(C)C(=O)NCc1cc(F)cc(C(F)(F)F)c1, the outcome [1] is reported as “inactive”, the Potency [3] is reported as 6.31 µM (active) and the Potency [2] is reported as “inactive”.
In the case of CC(=O)N1CC=CC1(C)C(=O)NCc1cc(F)cc(C(F)(F)F)c1 (stereo not given), the outcome [1] is reported as “inactive”, the Potency [3] is reported as 15.8 µM (active) and the Potency [2] is reported as “inactive”.
For COC(=O)c1ccc(C(NC(=O)OCc2ccccc2)/C(F)=C/[C@@H](C)C(=O)NC2CCCCC2)cc1 (stereo not given in full), the outcome [1] was “inactive”, the Potency [3] was 3.98 µM (active) and the Potency [2] was “inactive”.
With COC(=O)c1ccc(C(NC(=O)OCc2ccccc2)/C(=C/[C@@H](C)C(=O)NCc2ccccc2)c2cccnc2)cc1 (stereo not given in full) the outcome [1] was “inactive”, the Potency [3] was 3.98 µM (active) and the Potency [2] was “inactive”.
For CC(=O)N1CC=CC1(C)C(=O)O (stereo not given), the outcome [1] was “inactive” and the Potency [2] was “inactive”.
With CC1=C(C(=O)OCc2ccccc2)C(c2ccc(C(F)(F)F)cc2)NC(=O)N1CCCCCC(=O)O (stereo not given) the outcome [1] was “inactive” and the Potency [2] was “inactive”.
For COC(=O)c1ccc(C(NC(=O)OCc2ccccc2)/C(C)=C/[C@@H](C)C(=O)NCc2nn(-c3ccccc3)nc2C)cc1 (stereo not given in full), the outcome [1] was “inactive”, the Potency [3] was 2.51 µM (active) and the Potency [2] was “inactive”.
With COC(=O)c1ccc(C(NC(=O)OCc2ccccc2)/C(F)=C/[C@@H](C)C(=O)N(C)Cc2cccnc2)cc1 (stereo not given in full) the outcome [1] was “inactive”, the Potency [3] was 2 µM (active) and the Potency [2] was “inactive”.
In the case of CC(=O)N1C2(C=CC1(C)C(=O)NCc1cc(F)cc(C(F)(F)F)c1)CCCCC2 (stereo not given), the outcome [1] is reported as “inactive” and the Potency [2] is reported as “inactive”.
For COC(=O)CNC(=O)C1(CC(C)C)C=CCN1C(C)=O (stereo not given), the outcome [1] was “inactive” and the Potency [2] was “inactive”.
For COC(=O)c1ccc(C(NC(=O)OCc2ccccc2)/C(I)=C/[C@@H](C)C(=O)NCc2ccncc2)cc1 (stereo not given in full), the outcome [1] was “inactive” and the Potency [2] was “inactive”.
In the case of COCCNC(=O)[C@@]1(Cc2ccccc2)C=C[C@@H](C)N1C(C)=O, the outcome [1] is reported as “inactive” and the Potency [2] is reported as “inactive”.
For CCCCCCN(C(=O)CCCCCN1C(=O)NC(c2ccc(-c3ccccc3)cc2)C(C(=O)OCc2ccccc2)=C1C)C(C(=O)NCCCC)c1ccccn1 (stereo not given), the outcome [1] was “inactive” and the Potency [2] was “inactive”.
For C=C[C@@H]1CN2CC[C@@H]1C[C@@H]2[C@@H](O)c1ccnc2ccc(OC)cc12, the Potency [4] was “inactive”.
For CC(=O)N1CC=CC1(CC(C)C)C(=O)NCc1ccccn1 (stereo not given), the outcome [1] was “inactive” and the Potency [2] was “inactive”.
In the case of CCCCCCN(C(=O)CCCCCN1C(=O)NC(c2ccc(-c3ccccc3)cc2)C(C(=O)OCc2ccccc2)=C1C)C(C(=O)NCCCC)c1ccc(OCC(=O)O)c(C(=O)O)c1 (stereo not given), the outcome [1] is reported as “inactive” and the Potency [2] is reported as “inactive”.
In the case of CC(C)(C)OC(=O)NCCCCCNC(=O)c1[nH]cnc1C(=O)Nc1nccs1, the Potency [5] is reported as 7.52 µM (active) and the outcome [6] is reported as “inactive”.
In the case of COc1ccc(CNC(=O)C(C)Cc2ccccc2)cc1O (stereo not given), the outcome [1] is reported as “inactive” and the Potency [2] is reported as “inactive”.
In the case of COc1cccc2c(C)c(C(=O)O)[nH]c12, the Potency [5] is reported as 5.97 µM (active) and the outcome [6] is reported as “inactive”.
In the case of C[C@H]1[C@H](C)CC[C@]2(C(=O)O)CC[C@]3(C)C(=CCC4[C@@]5(C)CC[C@H](O)C(C)(C)[C@@H]5CC[C@]43C)[C@H]12 (stereo not given in full), the Potency [4] is reported as “inactive”.
With COC(=O)[C@@]1(C)C[C@@H]1[C@@H](NC(=O)[C@@]1(C)C[C@@H]1[C@@H](NC(=O)[C@@]1(C)C[C@@H]1[C@@H](NC(=O)[C@@]1(C)C[C@@H]1[C@@H](NC(=O)OCc1ccccc1)c1ccccc1)c1ccccc1)c1ccccc1)c1ccccc1 the outcome [1] was “inactive” and the Potency [2] was “inactive”.
For COc1cc2c(Cc3c4c5c(cc(OC)c(OC)c5c5c(OC)c(OC)ccc35)CCN4C)c3c4c(cc(OC)c(OC)c4c2cc1OC)CCN3C, the Potency [4] was “inactive”.
For COC(=O)CNC(=O)[C@@]1(C)C=C[C@@H](Cc2ccccc2)N1C(C)=O, the outcome [1] was “inactive” and the Potency [2] was “inactive”.
With CC(=O)N1CC=CC1(CC(C)C)C(=O)NCc1ccc(C)o1 (stereo not given) the outcome [1] was “inactive” and the Potency [2] was “inactive”.
For CCCCNC(=O)C(c1ccc(OCC(=O)OC)c(C(=O)OC)c1)N(CCOC)C(=O)CCCCCN1C(=O)NC(c2ccc(-c3ccccc3)cc2)C(C(=O)OCc2ccccc2)=C1C (stereo not given), the outcome [1] was “inactive” and the Potency [2] was “inactive”.
In the case of Oc1ccc(N=Nc2nccs2)c(O)c1, the Potency [5] is reported as 16.8 µM (active) and the outcome [6] is reported as “inactive”.
In the case of CC(=O)Oc1ccc(/C=C/C(=O)CC2OC(Oc3cc(OC(C)=O)c4c(c3)O[C@@H](c3ccc(OC(C)=O)cc3)CC4=O)C(OC(C)=O)C(OC(C)=O)C2OC(C)=O)cc1 (stereo not given in full), the Potency [4] is reported as “inactive”.
For CCN(C(=O)Cc1nc(N)n[nH]1)C1(C(=O)Nc2ccccc2)CCCCC1, the Potency [5] was 26.7 µM (active).
In the case of COCCNC(=O)Nc1ccc2nc(-c3ccco3)c(-c3ccco3)nc2c1, the Potency [5] is reported as 1.89 µM (active), the Potency [7] is reported as 7.52 µM (active) and the Potency [8] is reported as 5.36 µM (active).
With COc1ccc(Cc2nnc(NC(=O)Cc3cccs3)s2)cc1 the Potency [5] was 1.19 µM (active), the Potency [7] was 16.8 µM (active) and the Potency [8] was 19 µM (active).
In the case of Cn1c2ccccc2c(=O)c2c(=O)n(Cc3ccco3)c(COc3ccccc3)nc21, the Potency [5] is reported as 7.52 µM (active), the outcome [6] is reported as “inactive” and the Potency [7] is reported as 75.2 µM (active).
For C=C(CO)C1Cc2c(ccc3c2OC2COc4cc(OC)c(OC)cc4C2C3=O)O1 (stereo not given), the Potency [4] was “inactive”.
With CCCCNC(=O)C(c1ccc(OCC(=O)OC)c(C(=O)OC)c1)N(CCC1=CCCCC1)C(=O)CCCCCN1C(=O)NC(c2ccc(-c3ccccc3)cc2)C(C(=O)OCc2ccccc2)=C1C (stereo not given) the outcome [1] was “inactive” and the Potency [2] was “inactive”.
For CC(C)NC(=O)[C@H]1C[C@@H]1[C@H](NC(=O)OCc1ccccc1)c1ccccc1, the outcome [1] was “inactive” and the Potency [2] was “inactive”.
For CCCCCCN(C(=O)CCCCCN1C(=O)NC(c2ccc(-c3ccccc3)cc2)C(C(=O)OCc2ccccc2)=C1C)C(C(=O)NCCCC)c1cccc(C(=O)OC)c1 (stereo not given), the outcome [1] was “inactive” and the Potency [2] was “inactive”.
